Some test systems named below: SK-MEL-2 melanoma; EKVX NSCLC; SN12C renal; UO-31 renal; TK-10 renal; ACHN renal; CAKI-1 renal; A498 renal; MOLT-4 leukemia; SR leukemia; RPMI-8226 leukemia; OVCAR-8 ovarian; OVCAR-5 ovarian; OVCAR-4 ovarian; SK-OV-3 ovarian; IGROV1 ovarian; OVCAR-3 ovarian; HS 578T breast; NCI/ADR-RES ovarian.
Holding throughout (assay): NCI-60 one-dose screen, 48 h (100 = growth as untreated, 0 = no growth, -100 = all killed)
Details in all cases: 10 µM unless noted

The structures appear in SMILES notation. Compounds without any hit were thinned out: in the full panel of roughly 83,000, 20% have a hit.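 The endpoint reported here, percent growth, reads 100 for growth as untreated, 0 for no net growth and -100 for all cells dead.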 Unmarked numbers belong to inactive results. Activity calls are given as the source filed them. Rule for the calls: active = growth percent below 10; inactive = the rest.

`COc1cc(-c2n/c(=C\c3c(O)[nH]c4ccc(Cl)cc34)cc3c2=Nc2ccccc2-3)cc(OC)c1OC`: the growth with SK-MEL-2 melanoma is 36%; with EKVX NSCLC, 38.6%; in the assay with SN12C renal, -27.5% (active); with UO-31 renal, -54.3% (active); in the assay with TK-10 renal, -7.12% (active); with ACHN renal, -44.8% (active). For the same molecule, the growth was 13.2% in the assay with CAKI-1 renal; 52.4% with A498 renal; 10.2% in the assay with MOLT-4 leukemia; 0.372% (active) in the assay on SR leukemia; 15.5% in the assay with RPMI-8226 leukemia; 3.95% (active) in the assay on OVCAR-8 ovarian. Also, the growth is 88.6% in the assay on OVCAR-5 ovarian; -41.8% (active) with OVCAR-4 ovarian; -14.2% (active) with SK-OV-3 ovarian; -18.3% (active) with IGROV1 ovarian; -57.4% (active) in the assay with OVCAR-3 ovarian; 20.9% in the assay on HS 578T breast. In addition, the growth in the assay on NCI/ADR-RES ovarian was 15.1%.

Turning to `N#Cc1c(-c2ccccc2)cc(-c2ccc(Nc3nc(Nc4ccc(F)cc4)nc(Nc4ccc(F)cc4)n3)cc2)nc1N`, the growth in the assay on SK-MEL-2 melanoma was 79.7%; in the assay with EKVX NSCLC it was 88.9%; with SN12C renal, 90.3%; with UO-31 renal it was 90.4%; in the assay with TK-10 renal it was 94%; with ACHN renal, 107%. Also, the growth in the assay on CAKI-1 renal is 99.8%; in the assay on A498 renal, 91.7%; with MOLT-4 leukemia, 17.3%; in the assay with SR leukemia, 0.591% (active); in the assay with RPMI-8226 leukemia it was 14.9%; in the assay with OVCAR-8 ovarian, 97.2%. For the same molecule, the growth in the assay with OVCAR-5 ovarian was 70.9%; in the assay on OVCAR-4 ovarian it was 108%; in the assay with SK-OV-3 ovarian it was 100%; in the assay on IGROV1 ovarian, 95.5%; with OVCAR-3 ovarian, 89.5%; with HS 578T breast, 87.8%. Besides, the growth in the assay with NCI/ADR-RES ovarian is 76.1%.

Regarding `O=c1cc(C2NNC(=S)N2)c2ccc3ccccc3c2o1` (configuration not stated), the growth in the assay with SK-MEL-2 melanoma was 106%; in the assay on EKVX NSCLC it was 64.5%; in the assay on SN12C renal it was 100%; with UO-31 renal it was 70.6%; in the assay with TK-10 renal it was 126%; in the assay with ACHN renal it was 94.7%. Also, the growth was 85.1% with CAKI-1 renal; 88.1% with A498 renal; 102% with MOLT-4 leukemia; 97.8% in the assay on SR leukemia; 74.8% with RPMI-8226 leukemia; 97.4% in the assay with OVCAR-8 ovarian. Also, the growth with OVCAR-5 ovarian was 109%; in the assay with OVCAR-4 ovarian, 101%; with SK-OV-3 ovarian, 97.2%; in the assay with IGROV1 ovarian, 76.8%; with OVCAR-3 ovarian it was 106%; in the assay with HS 578T breast, 71%. Moreover, in the assay on NCI/ADR-RES ovarian, the growth was 101%.

Turning to `C=C(C)[C@@H]1CC[C@]2(C(=O)NC3CCCCC3)CC[C@]3(C)[C@H](CC[C@@H]4[C@@]5(C)CCCNC(C)(C)[C@@H]5CC[C@]43C)[C@@H]12`, the growth in the assay with SK-MEL-2 melanoma is 35%; in the assay with EKVX NSCLC it was 77.6%; in the assay with SN12C renal it was 61.6%; in the assay with UO-31 renal it was 61.5%; with TK-10 renal, 86.5%; in the assay with ACHN renal, 51%. Moreover, the growth is 26.4% with CAKI-1 renal; 68.7% with A498 renal; -2.14% (active) in the assay on MOLT-4 leukemia; -22.5% (active) in the assay with SR leukemia; -32.5% (active) with RPMI-8226 leukemia; -16.7% (active) in the assay on OVCAR-8 ovarian. Also, the growth was 82.8% in the assay on OVCAR-5 ovarian; 44.6% with OVCAR-4 ovarian; 95.8% with SK-OV-3 ovarian; 55.1% in the assay on IGROV1 ovarian; 64.8% with OVCAR-3 ovarian; 78.8% with HS 578T breast. Further, the growth with NCI/ADR-RES ovarian was 57.7%.

`Cc1ccc(-c2cc(-c3ccccc3C)[nH]c(=O)c2C#N)s1`: the growth in the assay with SK-MEL-2 melanoma was 110%; with EKVX NSCLC, 96.9%; in the assay with SN12C renal, 91.8%; with UO-31 renal, 71.7%; with TK-10 renal, 92.1%; in the assay on ACHN renal, 90.7%. Further, the growth in the assay on CAKI-1 renal was 82.9%; with A498 renal, 77.5%; in the assay on MOLT-4 leukemia it was 93.3%; in the assay with SR leukemia it was 118%; with RPMI-8226 leukemia, 97.5%; in the assay on OVCAR-8 ovarian, 95.5%. Further, the growth is 93.4% in the assay on OVCAR-5 ovarian; 85.1% in the assay on OVCAR-4 ovarian; 111% in the assay with SK-OV-3 ovarian; 80.4% with IGROV1 ovarian; 94.5% in the assay on OVCAR-3 ovarian; 82.8% in the assay with HS 578T breast. The growth in the assay with NCI/ADR-RES ovarian was 96.8%.

With `C=CCn1c(C)nc2cc(Nc3nc(Cl)nc4ccccc34)ccc21`, the growth was 99.5% in the assay with SK-MEL-2 melanoma; 93.7% in the assay on EKVX NSCLC; 97.3% in the assay on SN12C renal; 93.8% in the assay with UO-31 renal; 114% with TK-10 renal; 103% in the assay on ACHN renal. Besides, the growth in the assay on CAKI-1 renal is 87.2%; with A498 renal it was 55.4%; in the assay on MOLT-4 leukemia, 78.7%; with SR leukemia, 94.7%; in the assay with RPMI-8226 leukemia, 75.2%; in the assay with OVCAR-8 ovarian, 93.8%. Moreover, the growth in the assay with OVCAR-5 ovarian is 99.8%; in the assay on OVCAR-4 ovarian, 91.2%; in the assay on SK-OV-3 ovarian, 122%; with IGROV1 ovarian, 116%; with OVCAR-3 ovarian it was 102%; with HS 578T breast, 92.7%. In addition, the growth with NCI/ADR-RES ovarian was 90.3%.

As to `CC/C=C\CCC/C=C1/C(=O)C=C[C@@H]1C/C=C\CCCC(=O)O`, the growth in the assay with SK-MEL-2 melanoma was 89.4%; in the assay on EKVX NSCLC, 103%; in the assay on SN12C renal, 48.4%; in the assay with UO-31 renal, 70.8%; in the assay on TK-10 renal, 114%; in the assay on ACHN renal, 42.9%. The growth in the assay with CAKI-1 renal was 60.1%; in the assay on A498 renal, 103%; in the assay with MOLT-4 leukemia, 6.84% (active); with SR leukemia, 8.78% (active); with RPMI-8226 leukemia, 6.36% (active); in the assay on OVCAR-8 ovarian, 9.28% (active). Moreover, the growth is 72.6% in the assay on OVCAR-5 ovarian; 92.5% in the assay on OVCAR-4 ovarian; 124% in the assay on SK-OV-3 ovarian; 104% in the assay on IGROV1 ovarian; 43.6% with OVCAR-3 ovarian; 45.7% in the assay on HS 578T breast. The growth in the assay with NCI/ADR-RES ovarian is 19%.

In the case of `C[C@@]1(CCC#N)[C@H]2CC[C@@H]3[C@H]4[C@H](C(=O)/C=C/c5cccnc5)CC[C@]4(C#N)CC[C@@]3(C)[C@]2(C)CC[C@H]1C(=O)/C=C/c1cccnc1`, the growth with SK-MEL-2 melanoma is 77.7%; in the assay on EKVX NSCLC it was 98.1%; in the assay with SN12C renal it was 65.4%; with UO-31 renal it was 87.3%; in the assay on TK-10 renal, 101%; with ACHN renal it was 56.3%. The growth in the assay with CAKI-1 renal was 68.7%; with A498 renal it was 99%; in the assay on MOLT-4 leukemia it was 11.7%; in the assay with SR leukemia, 12.9%; with RPMI-8226 leukemia it was -2.94% (active); in the assay on OVCAR-8 ovarian, 34.7%. Also, the growth was 136% with OVCAR-5 ovarian; 69.1% with OVCAR-4 ovarian; 89.7% with SK-OV-3 ovarian; 45.7% in the assay on IGROV1 ovarian; 39.9% with OVCAR-3 ovarian; 78.4% in the assay with HS 578T breast. Besides, in the assay with NCI/ADR-RES ovarian, the growth is 65.1%.

The record behind these values is PubChem BioAssay (NCI).
